{"source": "the supplement of paper PMC10338343", "note": "± gives the standard deviation.", "data": [{"system": "MILI (PIWIL2) piRISC loaded with piRNA #1 (26 nt)", "test": "pre-steady-state target cleavage rate (min^-1); guide: piRNA #1 5'p-UGAGGUAGUAGGUUGUAUAGUAUCCA; MIWI and MILI are mouse PIWI proteins and EfPiwi is from a freshwater sponge; tags in brackets are library labels; higher = faster piRNA-guided slicing of the target", "conditions": "auxiliary factor: 500 nM mouse GTSF1", "protocol": "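Cleave-'n-Seq: a library of target RNAs (target site embedded in constant flanks, ACAGCATTCCGCGTTAGTGATATCCG... 5' flank; DNA-blocked outside the site) at 0.1 nM was incubated with 1 nM active mouse MILI or MIWI piRISC (synthetic 5'-monophosphorylated piRNA guide) with or without 500 nM mouse GTSF1 at 33 °C for 1 min to 16 h. Uncleaved targets were sequenced and normalised to non-target controls, and the pooled three trials were fitted to a burst-and-steady-state model to give the pre-steady-state cleavage rate (min^-1; k3 is constrained to at most 1e-4). Sequence is the target site only; target names encode pairing extent (gX:gY) and contiguous / 1-mismatch / 2-mismatch / bulge geometry. Fits with R² ≤ 0 are excluded.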", "values": [{"sequence": "GGAGACCAUACUAUUCUACCUACUACCUCA", "pre-steady-state target cleavage rate": "0.178 ± 0.017"}, {"sequence": "GGAGACCUAUGUAUACUACCUACUACCUGA", "pre-steady-state target cleavage rate": "0.0173 ± 0.0042"}, {"sequence": "GGAGACCUAUGAAUACAACGUACUAGCUCA", "pre-steady-state target cleavage rate": "0.0036 ± 0.0035"}, {"sequence": "GGAGACCUAUGAUAUGUACCUACUACCCCA", "pre-steady-state target cleavage rate": "< 0.0001"}, {"sequence": "GGAGACCUUACUAUACAACCUACUACCCA", "pre-steady-state target cleavage rate": "0.0955 ± 0.016"}, {"sequence": "GGAGUCGAUACUAUACAACCUACUACGUCA", "pre-steady-state target cleavage rate": "0.0797 ± 0.0078"}, {"sequence": "GGAGACCAUACUAUACAACCUACAACGUCA", "pre-steady-state target cleavage rate": "0.0302 ± 0.012"}, {"sequence": "GGAGACCUAUGAUUACAAGCUACUACCACA", "pre-steady-state target cleavage rate": "0.0854 ± 0.022"}, {"sequence": "GGAGACCUUACUUUACAACCUAGUACCUCA", "pre-steady-state target cleavage rate": "0.047 ± 0.011"}, {"sequence": "GGAGAGGAUACUGAUACAACCUACUACCUCA", "pre-steady-state target cleavage rate": "0.17 ± 0.014"}, {"sequence": "GGAGACCUAUCUAUUCAAGCUACUACCUCA", "pre-steady-state target cleavage rate": "0.196 ± 0.015"}, {"sequence": "GGAGACCAUACUUUACAACCUACUACCUGA", "pre-steady-state target cleavage rate": "0.0887 ± 0.018"}, {"sequence": "GGAGAGGAUACUAUUCAACCUACUACCUCA", "pre-steady-state target cleavage rate": "0.178 ± 0.011"}, {"sequence": "GGAGACCUAUGAUUUCAUCCUACUACCUCA", "pre-steady-state target cleavage rate": "0.0038 ± 0.0025"}, {"sequence": "GGAGACCUAUGAUAUGUACUCUACUACCUCA", "pre-steady-state target cleavage rate": "< 0.0001"}, {"sequence": "GGAGACCAUACUAUACUACCUACUAGCUCA", "pre-steady-state target cleavage rate": "0.0939 ± 0.017"}, {"sequence": "GGAGACCAUACUAUACAUGGUACUACCUCA", "pre-steady-state target cleavage rate": "0.00626 ± 0.0026"}, {"sequence": "GGAGACCUAUGUAUACAACCUAGUACCUCA", "pre-steady-state target cleavage rate": "0.00921 ± 0.0021"}, {"sequence": "GGAGUCGAUACUAUACAACGUACUACCUCA", "pre-steady-state target cleavage rate": "0.0256 ± 0.0024"}, {"sequence": "GGAGACGAUACUAUACAACCAUACUACCUCA", "pre-steady-state target cleavage rate": "0.00651 ± 0.0034"}, {"sequence": "GGAGACCUUACUUUACAACCUUCUACCUCA", "pre-steady-state target cleavage rate": "0.00698 ± 0.0032"}, {"sequence": "GGAGACCUAUGAAUACAACCUAGUACCUGA", "pre-steady-state target cleavage rate": "< 0.0001"}, {"sequence": "GGAGUGGAUACUAUACAACCUACUGACCUCA", "pre-steady-state target cleavage rate": "0.0789 ± 0.011"}, {"sequence": "GGAGACGAUAGAUUACAACCUACUACCUCA", "pre-steady-state target cleavage rate": "0.0557 ± 0.011"}, {"sequence": "GGAGACGAUUCUAUACAACCUACUAGCUCA", "pre-steady-state target cleavage rate": "0.12 ± 0.013"}, {"sequence": "GGAGUCGAUACUAUACUACCUACUACCUCA", "pre-steady-state target cleavage rate": "0.19 ± 0.012"}, {"sequence": "GGAGACCUAUGUAAACAACCUACUAGCUCA", "pre-steady-state target cleavage rate": "0.00495 ± 0.0023"}, {"sequence": "GGAGACCAUACUAUACAACGAUCUACCUCA", "pre-steady-state target cleavage rate": "< 0.0001"}, {"sequence": "GGAGUGGAUACUAUACACCCUACUACCUCA", "pre-steady-state target cleavage rate": "0.0921 ± 0.0066"}, {"sequence": "GGAGACCAAACUAUACAACCUACUACCACA", "pre-steady-state target cleavage rate": "0.118 ± 0.028"}, {"sequence": "GGAGAGGAAACUAUACAACGUACUACCUCA", "pre-steady-state target cleavage rate": "0.0138 ± 0.0051"}, {"sequence": "GGAGACCUAUCAAUACAACCUAGUACCUCA", "pre-steady-state target cleavage rate": "0.00718 ± 0.0036"}, {"sequence": "GGAGUGGAUACUAUACAACCUACUACCAGA", "pre-steady-state target cleavage rate": "0.034 ± 0.0071"}, {"sequence": "GGAGACCUAACUAUACAACCUACCUACCUCA", "pre-steady-state target cleavage rate": "0.0837 ± 0.018"}, {"sequence": "GGAGACGAUACUAUACAACCUACUACCUAA", "pre-steady-state target cleavage rate": "0.153 ± 0.015"}, {"sequence": "GGAGACCUAUCUUUACAACCUACUACCUCA", "pre-steady-state target cleavage rate": "0.063 ± 0.0089"}, {"sequence": "GGAGACCAUACUAUACAAUCUACUACCUCA", "pre-steady-state target cleavage rate": "0.146 ± 0.013"}, {"sequence": "GGAGACGAUACUAUACAACCUACUACCUGA", "pre-steady-state target cleavage rate": "0.132 ± 0.02"}, {"sequence": "GGAGACCUAUCUAUUGAACCUACUACCUCA", "pre-steady-state target cleavage rate": "0.0631 ± 0.011"}, {"sequence": "GGAGACGAUAGUAUACAACCUACUACCUCA", "pre-steady-state target cleavage rate": "0.147 ± 0.011"}]}]}
